# From PubChem
# Rows were chosen to be rich in hits. Some 5.7% of all compounds tested hit in one or more screens of this group.
# Giardia killer: Small Molecules that selectively kill Giardia lamblia: qHTS. Giardia lamblia trophozoite viability. 0.15% of 340,000 active. activity change, % at 7.66 µM, hits read low; in the data active = activity change below about -80%; inconclusive = between about -30% and that limit;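 also: parasites exposed to compound for two days anaerobically before the ATP read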
#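 Luminescence from cellular ATP indicates surviving trophozoites (100 cells/well) following 48 hrs anaerobic compound treatment at 37 deg C; signal develops 15-30 min at room temperature.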
# KB-3-1 tox: qHTS assay for MDR1-selective chemotherapeutics: Primary screen using the parental adenocarcinoma cell KB-3-1; 1.4% of 400,000 active; KB-3-1 viability, CellTiter-Glo ATP luminescence, 72 h; Potency, µM (top dose mostly 46.1 µM), hits mostly cytotoxic; also: potency is read from the fitted curve at half-maximal effect; nearly all actives have a fitted effect of over 60% in size
#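 Cells are dispensed, compounds pinned in, plates held at 37 °C for 72 h, then CellTiter-Glo is added and luminescence read after 10 minutes. Cell line: parental KB-3-1 in phenol-red-free DMEM, 10% FBS.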
# PI4K2A block: qHTS for small molecular inhibitors of PI4K2A; Phosphatidylinositol 4-kinase type 2-alpha (Homo sapiens), Q9BTU6; purified PI4K2A, ADP-Glo luminescence, 1 h; hits give low values; activity change, negative = inhibition, % at 76.9 µM; 0.13% of 420,000 active; AID 1346378, 2018; in the data active = activity change below about -50%; inconclusive = mostly about -30% to -49%;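 also: -100% = wells without enzyme as full effect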
# Target sequence (Q9BTU6 whole entry, looked up): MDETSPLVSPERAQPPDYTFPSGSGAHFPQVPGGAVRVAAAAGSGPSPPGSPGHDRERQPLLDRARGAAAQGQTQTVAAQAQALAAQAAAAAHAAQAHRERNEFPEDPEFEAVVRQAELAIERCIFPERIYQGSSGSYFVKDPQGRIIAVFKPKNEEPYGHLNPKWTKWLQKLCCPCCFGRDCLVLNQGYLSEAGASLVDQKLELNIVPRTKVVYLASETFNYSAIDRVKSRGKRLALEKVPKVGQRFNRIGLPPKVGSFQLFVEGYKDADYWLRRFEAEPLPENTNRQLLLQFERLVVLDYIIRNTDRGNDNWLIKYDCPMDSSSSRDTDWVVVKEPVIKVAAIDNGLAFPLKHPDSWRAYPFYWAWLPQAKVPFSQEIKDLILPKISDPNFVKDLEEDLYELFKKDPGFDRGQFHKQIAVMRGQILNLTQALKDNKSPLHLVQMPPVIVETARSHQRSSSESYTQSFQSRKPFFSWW
#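 Compounds are screened against recombinant PI4K2A using PI as substrate and ATP, the latter dispensed at 300 microM. Reactions run one hour at ambient temperature before ADP-Glo detection; full inhibition defined by wells lacking enzyme.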
# Nrf2 block: Nrf2 qHTS screen for inhibitors; A549 ARE-Fluc reporter, luciferase luminescence, 18-24 h; Potency, µM (top dose mostly 46 µM), for the others: at the top dose activity change, negative = inhibition, usual class: inhibitors; 2.1% of 360,000 active; also: potency is read from the fitted curve at half-maximal effect; nearly all actives have a fitted effect of over 60% in size
#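 In this cell-based qHTS, ARE-driven firefly luciferase in A549 cells reports Nrf2 activity; the luminescent signal after BugLite lysis is the measured value, with a prior CellTiter-Fluor read for cell health.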
# KB-V1 cytotox: qHTS assay for MDR1-selective chemotherapeutics: Primary screen using the drug-selected MDR subline cells KB-V1; KB-V1 MDR cells viability, CellTiter-Glo, 72 h; AID 1347076, 2019; 3.4% of 400,000 active; Potency, µM (top dose mostly 46.1 µM), usual class: cytotoxic; also: potency is read from the fitted curve at half-maximal effect; nearly all actives have a fitted effect of over 60% in size
#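 Luminescent ATP read-out (CellTiter-Glo, 10 min) measures survival of drug-selected KB-V1 MDR cells after 72 h, 37 degrees C compound exposure. Medium: phenol-red-free DMEM, 10% FBS. Values from fitted concentration-response curves.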
# A549 viability: Nrf2 qHTS screen for inhibitors: counterscreen for cytotoxicity | A549 ARE-Fluc cells, CellTiter-Fluor viability, 18-24 h | Potency, µM (highest dose often 46 µM), for inactives: top-dose activity change, negative = cytotoxicity, hits mostly inhibitors | 0.16% of 390,000 active | AID 504648, 2011; also: potency is read from the fitted curve at half-maximal effect
#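 A549 ARE_Fluc cells in 5% FBS OPTI-MEM were exposed to compounds in concentration-response for 18-24 h at 37 deg C. Viability was read by CellTiter-Fluor fluorescence (Ex 405/Em 525) after 30 min, before the luciferase read.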
# * marks the source's active call; other numbers are inactive results; i = inactive; u = inconclusive; x = no result given. Unless noted, calls follow the shape of the dose curve; as a rule, active = well fitted curve in the direction sought with a large enough effect; inconclusive = small, poorly fitted or top-dose-only effect, or another doubt; inactive = no such curve, though single readings can be large; an effect the other way counts as inactive or inconclusive. Unless noted, % is scaled to controls: 0 for no effect and ±100 for the full control effect.
SMILES,Giardia killer,KB-3-1 tox,PI4K2A block,Nrf2 block,KB-V1 cytotox,A549 viability
Clc1ccc(Cc2nn3c(Cn4nnc5ccccc54)nnc3s2)cc1,-12,i,0,u,4.1µM*,-12%
COc1ccc(CCNC(=O)c2ccc(CS(=O)(=O)c3ccc(Cl)cc3)o2)cc1OC,-3,i,2,u,2.6µM*,-19%
OC[C@@H]1CC[C@@H]2O[C@H](CCc3ccc(-c4ccc(F)cc4)cc3)[C@@H](n3cc(C4CC4)nn3)C[C@@H]2O1,x,x,2,x,x,x
CN1CC=C2C(C#N)=C(N)C(C#N)(C#N)C(c3ccsc3)C2C1 (centres undefined),-1,i,-7,-2%,i,-8%
CCn1c(SCC(=O)Nc2cc(C(C)(C)C)nn2-c2ccccc2)nnc1-c1cccs1,-23,i,3,u,u,3%
COc1ccc(/C=N/Nc2nonc2N)c(OC)c1,11,u,-2,-13%,4.1µM*,-4%
CC(C)(C)N1CC(c2nc3ccccc3n2CCOc2ccccc2)CC1=O (centres undefined),3,i,7,0%,i,-3%
CCOC(=O)c1c(CN(C)C)n(-c2ccccc2)c2cc(Br)c(OC)cc12,15,u,-2,23%,21µM*,14%
CCN(CC)c1ccc2cc(-c3nc4ccccc4n3C)c(=O)oc2c1,14,0.23µM*,0,u,0.41µM*,u
COC1=C(Nc2ccc(C)cc2)C(=O)c2ccccc2C1=O,-8,i,-17,16µM*,18µM*,u
CCN(CC)c1ccc2cc(-c3nnc(-c4ccccc4)o3)c(=O)oc2c1,-4,u,3,10%,u,u
CSC1=N/C(=C\c2cccnc2)C(=O)N1c1ccccc1,-5,i,-2,5%,i,7%
COc1ccc(CC(=O)NNC(=O)c2cnccn2)cc1,11,i,-5,2%,i,6%
O=C(NC1CCCCN(Cc2cccc(Cl)c2)C1=O)c1cccc([N+](=O)[O-])c1 (centres undefined),x,x,-1,x,x,x
O=C(c1cc([N+](=O)[O-])ccc1N1CCCCC1)N1CCc2ccccc21,9,5.8µM*,6,u,5.8µM*,u
O=C(N/N=C/c1ccc[nH]1)c1ccccc1OCc1ccc(F)cc1,11,i,-1,47%,i,1%
CCOC(=O)Nc1ccc(/C=C/c2ccnc3ccccc23)cc1,x,i,x,x,i,x
Fc1ccc(-c2cn3ccccc3n2)cc1,14,u,-12,u,i,12%
NS(=O)(=O)Nc1c(Br)cc(Br)c2cccnc12,8,x,x,-2%,x,1%
N#CCc1ccc(NC(=O)Nc2cccc(Cl)c2)cc1,-16,u,-3,u,15µM*,-15%
C/C(=N\NC(=O)C1CCCN(S(=O)(=O)c2ccccc2)C1)c1ccccn1 (centres undefined),-5,u,0,12µM*,u,u
Fc1ccccc1Cn1ccc2ccc(-c3ccc4ccn(Cc5ccccc5F)c4c3)cc21,x,x,-2,x,x,x
CC(C(=O)NCc1ccc(F)cc1)n1ccc2cc(S(=O)(=O)N3CCCC3)ccc21 (centres undefined),-2,u,0,21µM*,u,-17%
Cc1ccc(Nc2nc(-c3c(C)nc4ccccn34)cs2)cc1,-24,0.021µM*,3,u,0.16µM*,u
COc1cccc(OC)c1C(=O)N1CCN(Cc2ccc3c(c2)OCO3)CC1,3,i,10,9%,i,0%
SMILES,Giardia killer,KB-3-1 tox,PI4K2A block,Nrf2 block,KB-V1 cytotox,A549 viability
CC(=O)N[C@@H]1C[C@@H]2O[C@H](CO)CC[C@@H]2O[C@@H]1CCc1ccc(C#CC2(O)CCCC2)cc1,x,x,-7,x,x,x
COc1ccc(CCNC(=O)c2ccc(CS(=O)(=O)Cc3ccc(C)cc3)o2)cc1OC,x,i,-6,x,u,x
Cc1cc(NC(=O)c2cc(-c3cccs3)nc3ccccc23)no1,-14,21µM*,-2,-8%,u,-12%
O=C(Nc1cnccn1)Nc1ccccc1Cl,-8,u,-4,28%,9.2µM*,-2%
COCCN(CC(=O)Nc1cccc(C)c1C)C(=O)C1(c2ccccc2)CC1,-4,i,-1,3%,18µM*,-4%
CN(C)CCC(O)(c1ccccc1)c1ccccc1,-8,i,2,8%,i,0%
CN(CCOc1ccccc1)CC(=O)Nc1cc([N+](=O)[O-])ccc1Cl,15,i,1,16µM*,u,-9%
CCN1C(C(=O)c2ccccc2)=C(OC(=O)c2ccc(Cl)cc2)c2ccccc2S1(=O)=O,x,x,78,21µM*,x,u
CCOc1ccc(NC(=O)CN(C)C(=O)c2ccccc2OCCOc2ccccc2)cc1OCC,-25,i,3,u,2.3µM*,-9%
Cc1cc[n+](CCC2CCCCC2)cc1,x,21µM*,x,x,i,x
COC(=O)CN1CCN(C(=O)c2csc3ccccc23)CC1,x,x,1,x,x,x
O=S(=O)(c1c(Cl)cc(Br)cc1Cl)N1CCN(C(=S)NC2CC2)CC1,6,i,-4,12µM*,i,-20%
O=S1(=O)c2ccc(Br)cc2OC[C@H](Cc2ccccc2)N1Cc1cn(Cc2ccc(Cl)cc2)nn1,x,x,-3,x,x,x
COC(=O)c1cc2c([nH]c1=O)CC(c1ccccc1)CC2=O (centres undefined),x,i,x,x,u,x
CCCC(=O)Nc1c2c(nn1-c1ccc(F)cc1)CS(=O)(=O)C2,10,i,5,-3%,i,3%
CN1C(=O)c2ccccc2Sc2ccc(NC(=O)COc3ccc(F)cc3)cc21,x,u,-3,x,u,-17%
O=[N+]([O-])c1ccc(NN=Cc2ccccc2O)nc1,18,i,0,u,i,u
CC(N)c1csc(Nc2ccc(C(=O)c3ccccc3)cc2)n1 (centres undefined),x,i,3,x,i,x
CC1CC(=O)NN=C1c1ccc(NCCO)c([N+](=O)[O-])c1 (centres undefined),-5,i,-2,9%,0.13µM*,-27%
